zVAD death inh = inhibitors of zVAD-triggered necroptosis, primary screen, L929 cells; hit rate 0.38% among 220,000; viability rescue, % at 10 µM; L929 zVAD necroptosis rescue, ATP luminescence, 24 h; with zVAD 60 µM; AID 1377, 2008;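 active = activation, scaled between plate controls, above about 75%, limit read from the data; inactive = activation under that limit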
MCL1 BIM primary = inhibitors of MCL1 binding to BIM-BH3, primary screen, biochemical, fluorescence polarization. hit rate 0.68% among 320,000. inhibition, % at 10.9 µM. Induced myeloid leukemia cell differentiation protein Mcl-1 (Homo sapiens), Q07820. GST-MCL1 / FITC-Bim-BH3 fluorescence polarization. AID 2057, 2009;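 active = inhibition above the mean inhibition of all tested compounds plus 3 SD, set per campaign, cut at about 40% in these data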;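 also: higher means more loss of mP so more displacement of Bim peptide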
Target sequence (Q07820 whole entry, looked up): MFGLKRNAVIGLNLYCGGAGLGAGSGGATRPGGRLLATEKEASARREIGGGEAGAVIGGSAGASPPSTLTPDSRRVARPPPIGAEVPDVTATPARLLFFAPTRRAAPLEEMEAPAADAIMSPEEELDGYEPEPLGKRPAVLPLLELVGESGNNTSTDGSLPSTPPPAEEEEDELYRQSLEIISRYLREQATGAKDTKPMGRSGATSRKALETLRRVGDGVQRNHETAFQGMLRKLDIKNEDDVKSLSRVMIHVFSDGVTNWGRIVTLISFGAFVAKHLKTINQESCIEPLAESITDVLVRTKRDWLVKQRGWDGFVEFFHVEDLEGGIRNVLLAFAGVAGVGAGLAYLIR
TNF death inh = inhibitors of TNF-alpha triggered necroptosis, primary screen, cell-based, Jurkat FADD-/-, single concentration; Jurkat FADD-/- TNF necroptosis rescue, ATP luminescence, 24 h; 0 = TNF only, 100 = no-TNF cells; activation (protection from cell death), % at 10 µM; hit rate 0.068% among 220,000; AID 463075, 2010;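 active = activation, meaning protection from cell death, of at least 50% relative to plate controls; inactive = activation below 50%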;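 also: necroptosis triggered by 40 ng/mL TNF-alpha added together with compound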
Mcl1 Bid PPI = Mcl-1/Bid binding inhibitors, primary screen, biochemical, TR-FRET, 1536-well; TR-FRET Mcl-1/Bid-Dy647 peptide binding; hit rate 0.97% among 220,000; inhibition, % at 21.7 µM;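 active = compounds that cut the binding signal by more than half at the single screening dose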;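 also: His-tagged Mcl-1 with europium anti-His antibody binding Bid BH3 peptide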
Bim-Mcl-1 = inhibitors of Bim peptide binding to Mcl-1, primary screen, biochemical, bead-based flow cytometry, multiplex | Induced myeloid leukemia cell differentiation protein Mcl-1 (Homo sapiens), Q07820 | Bim peptide-Mcl-1 binding | inhibition, % at 10 µM | hit rate 0.1% among 190,000 | AID 1009, 2008; in the data active = inhibition above about 40%
Mcl1-Noxa inh = Mcl-1/Noxa binding inhibitors, primary screen, biochemical, TR-FRET, 1536-well; TR-FRET Mcl-1/Noxa peptide binding, 2 h; inhibition, % at 21.7 µM; hit rate 1.5% among 220,000; AID 1022, 2008;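 active = compounds that cut the protein-peptide binding signal by more than 50% relative to plate controls in a single-dose test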;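 also: His-tagged Mcl-1 with rhodamine Noxa BH3 peptide and terbium anti-His antibody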
Hits are given with their value; i = inactive; nt = no result shown. Shown are actives, neighbours in structure and some others; about 2.4% of the full set was active somewhere.

SMILES | zVAD death inh | MCL1 BIM primary | TNF death inh | Mcl1 Bid PPI | Bim-Mcl-1 | Mcl1-Noxa inh
C=CCOC(=O)/C(=C/c1ccco1)NC(=O)/C=C/c1ccccc1 | i | i | i | 88.8 | nt | i
CNC(=O)CN(C1CCCCC1)S(=O)(=O)c1ccc(OC)c(Cl)c1 | i | i | i | 97.9 | i | i
Cc1cc(O)ccc1N/C=C(\C#N)c1nc2ccccc2o1 | i | i | i | 93 | i | i
CC1=NOC(=O)/C1=C\c1ccc(-c2ccc(Cl)cc2Cl)o1 | i | nt | i | 88 | i | 87
C[C@H](NC(=O)N1CCn2c1nc1ccccc12)C(=O)NCc1ccc2c(c1)OCO2 | nt | i | nt | nt | nt | nt
Cc1c(NC(=O)Nc2cccc(C(F)(F)F)c2)c(=O)n(-c2ccccc2)n1C | nt | i | nt | nt | nt | nt
CCc1ccc(NC(=S)NC2CC3CCC(C2)N3Cc2ccco2)cc1 (stereo not drawn) | i | i | i | 96.4 | i | i
O=[N+]([O-])c1ccc(-c2nn(-c3ccccc3)cc2/C=N/n2c(-c3ccncc3)n[nH]c2=S)cc1 | i | i | i | i | nt | 52
COCc1cc(=O)[nH]c(Cc2c(Cl)cccc2Cl)n1 | nt | i | nt | nt | nt | nt
CCC1CCCCN1S(=O)(=O)c1ccc(C(=O)N(CCCN(C)C)c2nc3cc4c(cc3s2)OCO4)cc1 (stereo not drawn) | nt | i | nt | nt | nt | nt
Cc1cc2ccccn2c1C(=O)c1ccc(N/N=C/c2ccc(C(=O)O)cc2)c([N+](=O)[O-])c1 | i | nt | i | 73 | nt | 93
O=C(CNC(=O)c1ccc(S(=O)(=O)N2CCCC2)cc1)N/N=C/c1ccc(Cl)cc1Cl | i | i | i | i | 98.0 | i
COc1ccc(NC(=O)C(=O)NCCN2CCN(C(=O)c3cccs3)CC2)cc1 | i | i | i | i | i | 62
COC(=O)CCC(=O)OC1(C)C(=O)C2=CN(CCN3CCOCC3)C(c3ccc(OC)cc3)=CC2=C(Br)C1=O (stereo not drawn) | i | i | i | i | nt | i
Cc1ccccc1NC(=O)NC1CCCc2ccccc21 (stereo not drawn) | nt | i | nt | nt | nt | nt
COc1cccc(NS(=O)(=O)c2ccc3[nH]cc(C(=O)N(C)Cc4ccco4)c(=O)c3c2)c1 | i | i | i | 58 | i | i
CCOC(=O)c1c(C)oc2c1c(CN1CCN(CCO)CC1)c(O)c1ccccc12 | i | nt | i | 56.1 | i | 95.0
CSC(=NCc1cccnc1)NS(=O)(=O)c1cccs1 | i | i | i | 71 | i | i
CC(C)C(=O)OCC(=O)NCc1ccccc1Cl | i | i | i | i | i | i
Cc1nc2ncnn2c(C)c1CCC(=O)Nc1ccc(S(=O)(=O)N2CCCCCC2)cc1 | i | i | i | 52.2 | i | i
COc1cc(C)ccc1OCCOCCOc1cccc2ccc(C)nc12 | i | i | i | i | i | i
Cc1ccc(C(=O)N2CCN(c3ccc([N+](=O)[O-])cc3-n3cccc3)CC2)cc1 | i | i | i | i | nt | i
O=C(NCCc1ccccc1)c1ccc(CS(=O)Cc2ccc(Cl)cc2)o1 (stereo not drawn) | nt | i | nt | nt | nt | nt
CC(C)Cn1c(N)c(C(=O)COC(=O)c2cc(-c3ccccc3)nc3ccccc23)c(=O)n(C)c1=O | i | i | i | i | i | i
Cc1[nH]c(C)c(S(=O)(=O)NCc2ccc(F)cc2)c1C(=O)N1CCCC1 | nt | i | nt | nt | nt | nt
SMILES | zVAD death inh | MCL1 BIM primary | TNF death inh | Mcl1 Bid PPI | Bim-Mcl-1 | Mcl1-Noxa inh
Cc1ccc(NC(=O)CSc2nc3ccccc3c(=O)n2CCCN2CCCCC2)cc1Cl | i | i | i | i | 41.0 | i
CCOc1ccc(NC(=O)CN2C(=O)/C(=C3\SC(=S)N(C4CCS(=O)(=O)C4)C3=O)c3ccccc32)cc1 (stereo not drawn) | i | nt | i | 81 | nt | 68
COc1cccc(N=Cc2ccc(O)cc2O)c1 | i | 43 | i | i | i | i
Cc1ccc(CNC(=O)CCC(=O)Nc2nnc(C)s2)cc1 | nt | i | nt | nt | nt | nt
COc1ccc(C(=O)/C=C/C(=O)N(CC(=O)NCCC(C)C)Cc2cccs2)c(O)c1 | i | nt | i | i | i | 66
O=C1NC(=O)N(Cc2ccccc2)C1=O | nt | 53 | nt | nt | nt | nt
CC(C)OC(=O)Cn1cnc2ccc(Br)cc2c1=O | i | i | i | i | i | 106.7

Bioassay records: PubChem, several laboratories
